Experimental findings from PubChem BioAssay (NCATS) are described below.

Records with an inconclusive call do not appear. Activity calls are given as the source filed them. The call rests on the fitted dose curve; in most records, active means well fitted inhibition curve with a large enough effect; inconclusive means small, poorly fitted or top-dose-only effect; inactive means flat fitted curve, though single readings scatter.

Glutathione peroxidase 1 (Homo sapiens), sequence (P07203 whole entry, looked up): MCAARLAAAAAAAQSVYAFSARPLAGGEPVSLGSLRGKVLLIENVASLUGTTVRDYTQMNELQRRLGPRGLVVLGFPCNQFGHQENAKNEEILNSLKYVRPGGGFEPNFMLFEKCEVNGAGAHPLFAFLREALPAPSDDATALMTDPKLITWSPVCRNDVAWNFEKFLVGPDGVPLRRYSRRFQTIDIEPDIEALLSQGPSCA

This assay deals with Glutathione peroxidase 1 (Homo sapiens) (UniProt P07203). Description: Primary qHTS Assay for Inhibitors of Recombinant Selenoprotein Glutathione Peroxidase 1 (GPX1) (AID 1845191). Further: nearly all actives have a fitted effect of over 65% in size. Conditions: recombinant GPX1, GR-coupled NADPH fluorescence, 15 min; series mostly up to 48.8 µM. The source says:
Assay Provider: Elias S.J. Arner MD PhD.
Department of Medical Biochemistry and Biophysics
Karolinska Institutet, Solna, Stockholm, Sweden
Selenoprotein glutathione peroxidases (GPX), like the ubiquitously expressed GPX1 and the ferroptosis modulator GPX4, enact their antioxidant activities by reducing hydroperoxides using glutathione. […] GPX1 and GPX4 inhibitors have thus shown promise as anti-cancer agents. Existing inhibitors are often promiscuous, or modulate GPX activity only indirectly, so novel direct inhibitors identified through screening against GPX1 and GPX4 could be valuable. Here, we developed optimized glutathione reductase (GR)-coupled GPX assays for the biochemical high-throughput screen (HTS) of almost 12,000 compounds with known mechanisms of action. Initial hits were triaged using a GR counter-screen, assessed for isoform specificity using a separate GPX2 assay, and were assessed for general selenocysteine-targeting activity using a thioredoxin reductase (TXNRD1) assay. With this suite of assays, we identified novel GPX1/GPX2- and GPX4-specific inhibitors and can here present a validated pipeline for future discovery research for selenoprotein-targeting agents.
SEQUENCE No. (e.g., 1, 2, 3, etc.); […] (e.g., Cells, Incubation, Reagent, etc.); VALUE; DESCRIPTION.
1; Reagent 1; 3 uL; GPx1 enzyme or no enzyme control in 1536-well, black, solid Greiner assay plate.
2; Compound; 25 nL; Kalypsis pin tool (Wako USA) equipped with a 1536-well pin head.
3; Incubation; 30 min; room temperature.
4; Reagent 2; 1 uL; 10 nM GPX1, 1 mM GSH, 0.5 mM CHP, 0.5 mM NADPH, 100 nM GR, 0.01% BSA substrate
5; Detection; Fluorescence; ViewLux microplate reader, excitation 340 nm and emission 450 nm.
6; Incubation; 15 min; room temperature.
7; Detection; Fluorescence; ViewLux microplate reader, excitation 340 nm and emission 450 nm.
NOTES (numbers refer to Sequence numbers above)
1. 3 uL of 16.66 nM GPX1 and 0.016% BSA in assay buffer (50 mM Tris-HCl, 2 mM EDTA (pH 7.5), 150 mM NaCl) was added to columns 3-48 of 1536-well assay plates using a BioRAPTR Flying Reagent Dispenser (Let's Go Robotics (LGR), Carlsbad, CA). A no-enzyme control (0.01% BSA in TES assay buffer) was added to columns 1-2.
2. 25 nL of test compounds and DMSO controls were added to each well with a pin tool (Kalypsys).
3. The assay plates were incubated for 30 minutes at room temperature.
4. 1 uL of master mix (500 nM glutathione reductase (GR), 5 mM reduced glutathione (GSH), 2.5 mM NADPH in assay buffer) was added. 1 uL of cumene hydroperoxide (CHP) ([2.5 mM] in 50% EtOH) was then added within 5 minutes to initiate the reaction. Final concentrations were: 10 nM GPX1, 1 mM GSH, 0.5 mM CHP, 0.5 mM NADPH, 100 nM GR, 0.01% BSA.
5. Initial fluorescence readout (t=0) at 340/450 nm was measured using a ViewLux multimodal detector (PerkinElmer, Waltham, MA).
7. Endpoint fluorescence readout (t=15) at 340/450 nm was measured 15 min after room temperature incubation.
For `O=C(N[C@H]1N=C(c2ccccc2F)c2cccc3c2N(CC3)C1=O)c1cc2ccccc2[nH]1`, the result was inactive.

On to `O=C(O)Cc1ccccc1`, for which the result was inactive.

In the case of `C[C@H](N)[C@H](O)c1ccc(O)c(O)c1`, the outcome was inactive.

On to `CCCC[N+]1(C)[C@@H]2CC(OC(=O)[C@H](CO)c3ccccc3)C[C@H]1[C@@H]1O[C@@H]12` (stereo not given in full), for which the result was inactive.

Turning to `CNC(=O)Oc1cccc2ccccc12`, the result was inactive.

For `Nc1ccccc1C(=O)OCC(O)CO` (stereo not given), the result was inactive.

With `CN1C2CCC(C)(C)C1CC(OC(=O)C(O)(c1cccs1)c1cccs1)C2` (stereo not given), the outcome was inactive.

With `COP(=S)(OC)Oc1ccc(S(N)(=O)=O)cc1`, the outcome was inactive.

`C[C@@H]1CN(C2CCC(C#N)(c3ccc(F)cc3)CC2)CC[C@]1(C(=O)O)c1ccccc1` (stereo not given in full): the result was inactive.

As to `C[C@]12CC[C@H](O)CC1=CC[C@@H]1[C@@H]2CC[C@]2(C)C(=O)CC[C@@H]12`, the outcome was inactive.

Take `C[C@]12Cc3nonc3C[C@@H]1CC[C@@H]1[C@@H]2CC[C@@]2(C)[C@H]1CC[C@]2(C)O`: the result was inactive.

For the compound `O=C(CCCN1CCC(n2c(=O)[nH]c3ccccc32)CC1)c1ccc(F)cc1`, the outcome was inactive.

With `COC(=O)C1=CCCN(C)C1`, the outcome was inactive.

In the case of `c1ccc2c(c1)Sc1ccccc1N2CC1CN2CCC1CC2` (stereo not given), the result was inactive.

Regarding `O=C(NC(=O)c1c(F)cccc1F)Nc1cc(Cl)c(OC(F)(F)C(F)C(F)(F)F)cc1Cl` (stereo not given), the result was inactive.

Turning to `CCC(=O)O[C@H]1CC[C@H]2[C@@H]3CCC4=CC(=O)CC[C@]4(C)[C@H]3CC[C@]12C`, the result was inactive.

`CC(CC(C(N)=O)(c1ccccc1)c1ccccc1)N(C)C` (stereo not given): the outcome was inactive.

As to `Oc1ccc([C@H]2CNCc3c2ccc(O)c3O)cc1O`, the outcome was inactive.

On to `COc1ccc2c(C(=O)c3ccc(Cl)cc3)c(C)n(CC(=O)O)c2c1`, for which the result was inactive.

Turning to `CC1=C2[C@H]3OC(=O)[C@@H](C)[C@@H]3CC[C@@]2(C)C=CC1=O`, the result was inactive.

For the compound `CC#C[C@]1(O)CC[C@H]2[C@@H]3C[C@H](C)C4=CC(=O)CC[C@]4(C)[C@H]3CC[C@@]21C`, the outcome was inactive.

Regarding `CCOC(=O)NC(C)(C)Cc1ccc(Cl)cc1`, the outcome was inactive.

Consider `CCC(=O)C(CCN(C)C)(c1ccccc1)c1ccccc1`, for which the outcome was inactive.

For `COP(=O)(OC)OC=C(Cl)Cl`, the outcome was inactive.

For the compound `O=C(O)c1nn(Cc2ccc(Cl)cc2Cl)c2ccccc12`, the outcome was inactive.

Turning to `Cc1nnc2n1-c1sc(CCC(=O)N3CCOCC3)cc1C(c1ccccc1Cl)=NC2`, the result was inactive.

On to `COc1ccc(CN2CCNCC2)c(OC)c1OC`, for which the outcome was inactive.

Take `CC(C)C(Br)C(=O)NC(N)=O` (stereo not given): the outcome was inactive.

`CCCOC(=O)Cc1ccc(OCC(=O)N(CC)CC)c(OC)c1`: the outcome was inactive.

On to `CCCCC1C(=O)NC(=O)N(C2CCCCC2)C1=O` (stereo not given), for which the result was inactive.

Take `C[N+]1(C)[C@@H]2CC[C@H]1CC(OC(=O)C(CO)c1ccccc1)C2` (stereo not given in full): the result was inactive.

With `CC(C(O)c1ccccc1)N(C)C/C=C/c1ccccc1` (stereo not given), the result was inactive.

Consider `C[C@@H]1O[C@@H](O[C@@H]2C=C3CC[C@@H]4[C@H](CC[C@]5(C)[C@@H](c6ccc(=O)oc6)CC[C@]45O)[C@@]3(C)CC2)[C@H](O)[C@H](O)[C@H]1O`, for which the outcome was inactive.

Turning to `C[C@@H]1C[C@@H]([C@H](O)CC2CC(=O)NC(=O)C2)C(=O)[C@@H](C)C1`, the result was inactive.

For `CC[C@]1(O)CC[C@H]2[C@@H]3CCC4=CCCC[C@@H]4[C@H]3CC[C@@]21C`, the outcome was inactive.

With `Clc1ccc(CO/N=C(\Cn2ccnc2)c2ccc(Cl)cc2Cl)c(Cl)c1`, the outcome was inactive.

As for `CCCCCCCCCCCC[N+](C)(C)CCOc1ccccc1`, the outcome was inactive.

`CCC1(c2cccc(O)c2)CCCCN(C)C1` (stereo not given): the result was inactive.

As for `Cc1cccc(Cc2cnc[nH]2)c1C`, the outcome was inactive.

Take `Cc1nnc2n1-c1sc(CCc3ccc(CC(C)C)cc3)cc1C(c1ccccc1Cl)=NC2C` (stereo not given): the result was inactive.
